# Only some compounds are listed: those with a hit (about 4% of all), similar ones and a draw of the others.
# CF NFkB inh = inhibitors of PAF-induced NF-kB signaling, primary screen, cell-based, GFP fluorescence, uHTS | 360,000 compounds, 0.86% hits | KKLEB NF-kB-GFP reporter, GFP fluorescence overnight | inhibition, % at 5 µM;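 active = at least 50% inhibition at 5 µM, scaled per plate between neutral and stimulator controls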;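 note: PAF is a Pseudomonas aeruginosa culture filtrate used as stimulus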
# TWEAK-Fn14 inh = inhibitors of TWEAK-Fn14 signaling, primary screen, luciferase reporter cells, uHTS | inhibition, % at 10 µM | TWEAK-stimulated Fn14 reporter cells, luciferase luminescence, 8 h | 360,000 compounds, 2% hits; in the data active = inhibition above about 50%
# TROY signal inh = inhibitors of TROY-driven NF-kB signaling, primary screen, Q293 LMP1-TROYcd cells, NF-kB luciferase, uHTS. Q293 LMP1-TROYcd NF-kB luciferase reporter, 4 h. inhibition, % at 10 µM. 360,000 compounds, 0.98% hits;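 active = compounds whose plate-normalised and pattern-corrected inhibition of the luciferase reporter signal at the single screening dose is 50% or more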
# Peg3 promoter = Peg3 promoter-driven luciferase inhibitors, primary screen, cell-based, HeLa, luciferase luminescence; 360,000 compounds, 1.7% hits; inhibition, % at 20 µM; HeLa PEG-Prom luciferase reporter, overnight;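 active = inhibition of at least 50% at 20 µM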
# KKLEB tox = cytotoxicity in KKLEB CF airway cells, primary screen, cytotoxicity control for CF NF-kB inhibitor project, cell-based, uHTS, fluorescence assay plates | 360,000 compounds, 0.36% hits | AID 602141, 2011 | activity change (cytotoxicity), % at 5 µM | KKLEB CF airway cells viability, ATPlite luminescence, overnight; stronger effect = lower value; cells stimulated with P. aeruginosa culture filtrate;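 active = corrected activity change at or below -50% at 5 µM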
# HIF-2a block = HIF-2a reporter inhibitors, primary screen, luminescence, 786-0 RCC cells; 360,000 compounds, 0.72% hits; 786-0 RCC cells HIF-2a reporter, luciferase luminescence, overnight; inhibition, % at 18.8 µM; AID 624352, 2012;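 active = inhibition of the luminescence signal of 40% or more relative to plate controls, in a single-dose primary screen at 18.75 µM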
# Numbers stand for hits; . = inactive; / = no result shown.
SMILES,CF NFkB inh,TWEAK-Fn14 inh,TROY signal inh,Peg3 promoter,KKLEB tox,HIF-2a block
COc1ccccc1NC(=O)CSc1ccc(-c2cccs2)nn1,.,53.0,.,.,.,.
Cc1cc(NCCCn2ccnc2)n2ncc(-c3ccccc3)c2n1,.,99,81,.,.,.
N#Cc1ccc(CSc2nc(N)cc(=O)[nH]2)cc1,.,72,.,.,.,.
Cc1c(C#N)c(NC(=O)CCl)n(Cc2ccccc2)c1C,.,.,.,53.5,.,.
CC(C)Oc1ccc(C(=O)Nc2ccc(Cl)c(S(=O)(=O)Nc3ccc(Cl)cc3)c2)cc1,.,90,55,.,.,.
COc1ccc(-c2sc3ccccc3c2C#CCCO)cc1,.,.,.,.,.,.
Cc1ccccc1C(=O)NCC(=O)OCC(=O)NNC(=O)c1ccccc1F,.,.,.,.,.,.
CCN(CC)c1ncc(C#N)c(N)n1,.,.,.,.,.,.
COc1ccc(C(=O)N=c2nc3ccccn3s2)cc1,.,97,79,.,.,46
COc1ccc2c(-c3cc4ccc(OCc5ccc(F)cc5)cc4oc3=O)cc(=O)oc2c1,.,.,.,76,.,.
CN(C)CCNC(=O)C(c1ccccc1)c1ccccc1,.,.,.,.,.,.
CN(C)c1ccc(N=Nc2ccc(S(N)(=O)=O)cc2)cc1,.,.,.,.,.,.
CC(=O)Nc1ccc2nc(NC(=O)c3ccc([N+](=O)[O-])o3)sc2c1,81.1,.,.,.,.,.
Cc1ccccc1-n1c(SCC(=O)N/N=C/c2c(C)nn(-c3ccccc3)c2C)nc2ccccc2c1=O,.,.,.,54,.,.
Cc1ccc(SCC(=O)NC2CCS(=O)(=O)C2)cc1C (configuration not stated),.,.,.,.,.,.
COc1ccc(NC(=O)c2sc3ncnc(N4CCN(c5ccccn5)CC4)c3c2C)cc1Cl,.,76,.,.,.,.
CC(=O)OCC(=O)Nc1ccc(Cl)cc1Cl,.,54.2,/,.,.,.
Oc1ccc(-c2cn3ccccc3n2)cc1O,.,.,.,.,.,.
COc1ccc2c(c1)CC/C(=C\Nc1ccc3c(c1)OCO3)C2=O,.,.,.,.,.,.
CN(CC(=O)Nc1ccc(Br)cc1)Cc1ccccc1,.,.,.,.,.,.
CC1(C(=O)NS(=O)(=O)c2cccc(C#N)c2)CCN1C(=O)Cc1ccccc1 (configuration not stated),.,.,.,.,.,.
CCOC(=O)/C=C/C(=O)Nc1ccc(Oc2ccccc2)cc1,.,71,.,54,.,.
O=c1c2ccccc2ncn1-c1ccccc1C(F)(F)F,.,.,.,.,.,.
CN=c1scc(C)n1/N=C/c1ccc2c(c1)OCO2,.,52.6,.,.,.,.
COc1ccccc1/C=C/C(=O)c1ccccc1,.,.,.,.,.,.
SMILES,CF NFkB inh,TWEAK-Fn14 inh,TROY signal inh,Peg3 promoter,KKLEB tox,HIF-2a block
O=C(/C=C\c1ccc(-c2ccccc2)o1)c1ccccc1,.,.,.,80.4,.,.
O=C(CSc1nc2ccccc2c(=O)n1CCCN1CCOCC1)Nc1ccc(Br)cc1,.,.,.,.,.,.
Cc1ccc(-c2cc(C(=O)N3CC(C)OC(C)C3)c3ccccc3n2)o1 (configuration not stated),.,.,.,.,.,.
CN1CCN(C(=O)/C(=C/c2cccc([N+](=O)[O-])c2)NC(=O)c2ccccc2)CC1,.,55,.,.,.,.
Cc1ccc(NC(=O)c2ccc([N+](=O)[O-])o2)c(C)c1,.,.,.,.,.,.
O=C(/C(N=Nc1cccc([N+](=O)[O-])c1)=C(/O)c1ccc(Br)cc1)C(F)(F)F,51,.,.,.,-58,.
Cc1c(CCOC(=O)CC23CC4CC(CC(C4)C2)C3)sc[n+]1CC(=O)c1ccc(Br)cc1,.,.,.,.,.,.
C=CCc1ccc(OCc2ccc(C(=O)O)o2)c(OC)c1,.,.,.,.,.,.
O=C(NC(c1ccccc1)c1ccc2ccccc2n1)C1CCN(CCOc2ccc(Cl)cc2)CC1 (configuration not stated),.,92.5,.,.,.,.
CCCCn1c(SCC(=O)/C(C#N)=C(\C)N)nc2ccccc2c1=O,.,.,.,.,.,.
CN1CCN(c2ccc(S(=O)(=O)N3CCCCC3)cc2NC(=O)c2ccc(C#N)cc2)CC1,.,.,.,.,.,.
O=C(Nc1cc(S(=O)(=O)Nc2ccc(Cl)cc2)ccc1O)c1ccc(S(=O)(=O)N2CCCCCC2)cc1,.,.,57,.,.,.
N#Cc1c(-c2ccccc2)nc(SCc2ccc(Cl)cc2)[nH]c1=O,.,.,51,.,.,.
COc1ccc(C(=O)c2cc([N+](=O)[O-])ccc2N2CCOCC2)cc1,60,.,.,.,.,.
Cc1ccc(S(=O)(=O)N2CC=C(c3c(C)n(C)c4ccccc34)CC2)cc1,.,.,71.0,.,.,.
CCN1CCN(c2cc3c(cc2F)c(=O)c(C(=O)O)cn3C2CC2)CC1,.,60,.,.,.,.
CCc1sc(C(=O)Nc2ccsc2C(=O)OC)cc1Br,.,.,.,.,.,.
NC(=O)C1=CC2C3C=CC2(O)C(=O)OC3O1 (configuration not stated),.,.,.,102,.,.
CC(=O)N1c2ccccc2NC2=C(C(=O)CC(C)(C)C2)C1c1cccn1C (configuration not stated),.,.,.,.,.,.
Cc1nc(NC(=O)c2ccccc2)sc1-c1csc(NCCc2ccccc2)n1,.,54,.,.,.,.
Cc1cc(=O)oc2cc(NC(=S)NCc3cccnc3)ccc12,.,.,.,.,.,.
Cc1ccc2nc(-c3ccc(N)cc3)sc2c1,.,.,.,.,-56,.
CCN(CC)c1ccc(/C=C(\C#N)C(=O)c2ccc(Br)cc2)cc1,.,.,.,.,.,.
CN(C)c1ccc(C(=S)Nc2ccccc2)cc1,.,95.0,81.7,.,.,.
CC1CC(=O)C2=C(C1)Nc1ccccc1SC2c1ccc(F)cc1 (configuration not stated),.,.,66.6,.,.,.
Cn1ncc2c(Nc3ccc(Br)cc3)nc(Nc3ccc(Br)cc3)nc21,.,53,.,.,.,.
